High-throughput results: PubChem, several laboratories
Sampled rows, rich in hits. Any-hit rate of the full collection: about 5.2%.
SKN-1 block: inhibitors of C. elegans SKN-1. inhibition, % at 21.8 µM. 360,000 compounds, 0.49% hits. C. elegans VP596 Pgst-4::GFP/RFP ratio, acrylamide-induced, 24 h. AID 624304;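 active = interference check ratio from 0.5 to 1.5 plus GFP to RFP signal ratio inhibition reaching or exceeding a fixed threshold, cut at about 30% in these data, passing the limit was not always enough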
Vif inh: HIV Vif inhibition | HEK293T cells, Vif self-association by quenched fluorescence, imaging, 24 h | 340,000 compounds, 0.35% hits | inhibition, % at 7.49 µM; in the data active = inhibition above about 50%, passing the limit was not always enough; inconclusive = no clear call, values can overlap the other calls; inactive = below about 31%
NadD inh: inhibitors of Staphylococcus aureus NadD; purified NadD enzyme, colorimetric absorbance read-out; inhibition, % at 20 µM; 360,000 compounds, 0.78% hits; in the data active = inhibition above about 26%
esBAF inh: blocks esBAF chromatin remodeling in mouse ES cells | Bmi1-luciferase knock-in reporter, 24 h; 100% = twice the neutral-well signal | reporter increase, % at 12.5 µM | 350,000 compounds, 2% hits | AID 602393; in the data active = activation above about 40%; inconclusive = no clear call, values can overlap the other calls;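 note: 0% = median of the plate's neutral control wells and 100% = double that signal; a rise in the Bmi1 reporter signal indicates esBAF inhibition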
NR3A LBD binder: modulates the human NR3A ligand-binding domain; NR3A LBD differential scanning fluorimetry, Tm shift; 0% = protein alone, 100% = glycine-bound protein; Tm shift relative to glycine control, % at 25 µM; 340,000 compounds, 2.5% hits;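 active = melting temperature shift of at least 10% of the positive control shift, at one fixed dose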
SMARCA2 activ: SMARCA2 function activation, primary screen | MG213 cells, MMTV-luciferase reporter, dexamethasone, overnight | activation, % at 9.1 µM | 370,000 compounds, 1% hits | AID 652017; in the data active = activation above about 7.8%;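 note: 0% = vehicle wells and 100% = reference activator wells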
* marks the source's active call; other numbers are inactive results; ? = inconclusive; · = not tested or not shown; + = active, no number.

SMILES	SKN-1 block	Vif inh	NadD inh	esBAF inh	NR3A LBD binder	SMARCA2 activ
CCOC(=O)c1c(C2COc3ccccc3O2)csc1N (centres undefined)	6	-5	-5	14	-12	2
CCN(CC)c1ccc(NC(=O)c2cnn(CC)c2)cc1	-3	-10	0	54*	2	3
CO[C@H]1CN(C)C(=O)c2cc(NS(C)(=O)=O)ccc2OC[C@@H](C)N(C(=O)C2CCC2)C[C@H]1C	·	·	·	4	·	·
CCOC(=O)C[C@@H](C#N)NC(=O)[C@@H]1CCCN1C(=O)[C@@H](NC(=O)c1ccc(N)c(Cl)c1)C(C)(C)C	-6	76*	2	-4	·	-6
O=C(NC1CC1)c1sc2ccccc2c1Cl	1	10	0	47*	3	3
Nc1cc2c(cc1Cl)-c1ccccc1C2=NO	20	-10	0	52*	34*	1
Cc1ccc(-c2nn3c(-c4ccccc4)nnc3o2)cc1	16	-5	-1	·	·	-3
CC1Cc2ccccc2N1C(=O)CSc1nnc2c(n1)[nH]c1ccc(F)cc12 (centres undefined)	2	·	21	2	22*	0
O=C(CSc1nnc(NC(=O)C2CC2)s1)Nc1ccc(F)cc1	-20	3	-4	-2	14*	-5
C[C@@H](NC(=O)c1[nH]cnc1C(=O)Nc1ccc(Cl)cc1)c1ccccc1	-5	·	4	-1	-1	-1
Cc1c(C(=O)N/N=C/c2ccccc2)[nH]c2ccc(Cl)cc12	4	-4	2	·	30*	1
COCc1nc(-c2ccc(-c3ccc(OC)cc3)nc2OC)no1	2	-5	-12	35	31*	-1
Fc1ccc(-c2nc(-c3cccs3)[nH]c2-c2ccc(F)cc2)cc1	17	-2	9	·	19*	-6
COC(=O)c1ccc(NC(=O)CSc2nccn2CCc2ccccc2)cc1	-15	·	-2	46*	2	2
O=C(CC1CCCCC1)NC1CCCC1	-6	-2	-1	4	2	1
COc1ccc(NC(=O)CSc2nnnn2-c2ccc(F)cc2)cc1	2	24	-6	1	14*	-1
C[C@H](CO)N1C[C@H](C)[C@@H](CN(C)Cc2ccncc2)Oc2ccc(NC(=O)Nc3ccc(F)cc3)cc2CC1=O	·	·	·	-3	·	·
COc1ccc(C2=NN(C(=O)CSc3ncccn3)C(c3ccc(OC)cc3)C2)cc1 (centres undefined)	14	-6	-2	·	-1	-2
Cn1cc(C(=O)N/N=C/c2cccc([N+](=O)[O-])c2)c2ccccc21	27	9	5	·	9	-3
Cc1ccc(C2Nc3ccccc3-c3nc4ccccc4n32)o1 (centres undefined)	17	-4	1	68*	-1	1
O=C1C2C(c3cccc(/C=C/c4ccccc4)c3)CC=CC2C(c2ccc(C(F)(F)F)cc2)N1Cc1ccccc1 (centres undefined)	8	·	23	21	0	2
CCCNC(=O)C(=O)N/N=C/c1ccc(OCc2ccccc2)cc1	6	-7	2	-1	0	0
O=c1cc(-c2ccccc2[N+](=O)[O-])oc2ccccc12	12	27	-7	·	-2	-5
Cc1ccc(-c2cc(C(=O)N3CCCc4ccccc43)no2)cc1	-2	-5	0	72*	-2	0
O=C(N/N=C/c1ccc2c(c1)OCO2)c1ccc(NC(=O)c2ccccc2Cl)cc1	8	0	11	13	22*	-3
SMILES	SKN-1 block	Vif inh	NadD inh	esBAF inh	NR3A LBD binder	SMARCA2 activ
COc1ccccc1N1CCN(Cc2cc(=O)n3ccsc3n2)CC1	5	3	-2	-9	-1	-2
c1ccc(-c2nnc(-c3ccccc3)o2)cc1	20	3	-8	4	0	5
COc1ccc(C(=O)c2sc3nc(C)cc(-c4cccs4)c3c2N)cc1	1	0	-5	·	1	-3
O=C(NCc1cccnc1)NC1(C(F)(F)F)Oc2ccc(Cl)cc2O1 (centres undefined)	2	137*	-5	-13	-2	·
C(=C\c1ccccc1)/C=N/Nc1nc2ccccc2s1	15	24	7	66*	-4	1
COc1ccc(CN(C)C[C@H]2OCCCC[C@H](C)Oc3ccc(NC(=O)CCC(F)(F)F)cc3C(=O)N([C@H](C)CO)C[C@@H]2C)cc1	·	·	·	-6	·	·
O=C(CCCc1c[nH]c2ccccc12)N1CCCCCC1	0	-15	-3	60*	-2	-2
Cc1ccc(Nc2ccc(NCc3ccccc3)nn2)cc1C	10	-1	-9	·	-7	2
O=C(CC1C(=O)N(c2ccc(Cl)cc2)C(=S)N1CCc1ccncc1)Nc1ccc(F)cc1 (centres undefined)	5	6	9	-6	29*	-2
COCCCNC(=S)N/N=C/c1ccccc1O	3	-6	-1	49*	0	-4
C/C=C/c1cnc2c(c1)C(=O)N([C@@H](C)CO)C[C@H](C)[C@@H](CN(C)C(=O)Cc1ccccn1)O2	·	·	·	7	·	·
Cc1ccccc1C(=O)NN1C(=O)CSC1=S	-1	-7	1	-4	-1	-3
CCN1C(=S)SC(=O)C1=C1C=C(C)N(CCO)C(C)=C1	0	+	10	34	-1	7
C[C@@H]1CN([C@H](C)CO)C(=O)c2cc(-c3ccccc3F)cnc2O[C@H]1CN(C)Cc1ccc(F)cc1	·	·	·	-4	·	·
Cc1cc(NC(=O)CCC2CCCCC2)no1	7	8	-2	10	0	2
O=c1oc(-c2cccs2)nc2sc3c(c12)CCCCC3	-2	·	-8	43*	2	0
CCCC#Cc1ccc([C@H]2[C@@H](C#N)N(C(=O)C3CC3)[C@H]2CO)cc1	·	·	·	-3	·	·
Cc1cc(NC(=O)CSc2cn(CCNC(=O)c3ccccc3)c3ccccc23)no1	-7	-3	-5	47*	-1	·
O=C(Oc1ccc(Cl)cc1)N1CCOCC1	4	1	1	16	-2	0
Cc1cc(C)cc(NC(=S)Nc2ccc3cn[nH]c3c2)c1	-5	-1	0	·	15*	1
O=C(C[C@H]1CC[C@@H]2[C@H](COC[C@@H](O)CN2Cc2cc(F)ccc2F)O1)N[C@H]1CCN(Cc2ccccc2)C1	·	·	·	-4	·	·
COc1cc(CN(C(=O)c2cc3ccccc3oc2=O)C2CCS(=O)(=O)C2)cc(OC)c1OC (centres undefined)	9	11	1	33	1	2
CC(=O)Nc1cccc(NC(=O)c2ccc(COc3ccccc3)cc2)c1	7	34	-3	98*	-3	7
C/C(=N\NC(=O)c1csc(C)c1C)c1ccc(C)s1	1	3	-2	·	15*	5
Cc1ccc(NC(=S)NCCc2c[nH]c3ccccc23)c(C)c1	-7	12	-7	-7	12*	1
